From the supplement of paper PMC6555819

Legend:
Assay in all cases: PBM binding z-score (relative to random genomic background probes); higher = stronger binding; sequences stand for … in GC…GCGATTGACAGCGTAGAATGAAGG
[1] = system: RARb homodimer (NR concentration 270 nM)
Summary of the method: (§1)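 Custom Agilent 4×180K protein-binding microarrays carried double-stranded probes, each with a 34-nt variable region. These regions held direct-repeat seeds, single-nucleotide variants, half-site ablations and random human genomic background sequences. Ligand-free nuclear receptor dimers were incubated on the arrays for 1 h, antibodies against each partner (one per run) detected binding, and scanned fluorescence was regression-normalized. Binding z-scores take the random background probes as reference.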

[2] = system: RARg:RXRa (NR concentration 270 nM, RXRa partner concentration 90 nM)
Summary of the method: as §1

[3] = system: RARg homodimer (NR concentration 270 nM)
Summary of the method: as §1

[4] = system: RXRa DBDmut IVT, anti-RXR (DBD mutation: RXRa K156A/R161A, NR concentration 90 nM)
Summary of the method: as §1

[5] = system: RXRa homodimer (NR concentration 180 nM)
Summary of the method: as §1

[6] = system: THRa:RXRa (NR concentration 90 nM, RXRa partner concentration 90 nM)
Summary of the method: as §1

[7] = system: THRa homodimer (NR concentration 90 nM)
Summary of the method: as §1

[8] = system: VDR homodimer (NR concentration 270 nM)
Summary of the method: as §1

Sequence	PBM binding z-score [1]	PBM binding z-score [2]	PBM binding z-score [3]	PBM binding z-score [4]	PBM binding z-score [5]	PBM binding z-score [6]	PBM binding z-score [7]	PBM binding z-score [8]
TTACCAAGTTGAAAGGTCGTTGATGCACGCCTTG	2.1	2.9	1.34	1.31	4.21	1.92	-0.189	1.58
GCTAGTTGCTCAGTAAAAGGTCACACACCGGTCG	5.11	4.7	4.02	0.441	5.17	3.61	1.73	1.14
ACTATTAGTTGAGAGGAGGGCAACCGATAGGTTG	1.1	0.586	0.81	0.0671	0.396	1.32	-0.435	0.461
CAAACTAGCTCAAGAGGTCAAAGTCCGCTTCCCG	4.52	4.96	4.04	2.4	5.51	3.66	1.72	3.55
CCTCGGATGACAGAAGGTCAGAGCTGTCCGCTTT	2.83	2.49	2.16	0.111	2	1.95	-0.359	0.287
AATACAGGGTCATCGTAGCCCAGAGTACGCACAG	3.25	5.57	4.42	3.46	6.57	3.69	1.34	3.87
AGTCAAAGTTCAGGACGAGGTAACGTGAAGCACG	1.95	4.86	4.39	2.8	3.03	3.97	1.65	1.62
TAATATAGGTAAAGGTGAAAGTCGAACGATATGA	1.71	1.62	1.66	-0.417	2.32	1.45	0.232	0.489
TAGCCTAGGTCATGCGGGCCATTATAGTGTCGGC	3.04	4.02	4.28	1.05	3.23	3.16	1.17	1.49
TCATATAGGTAATACAGGCGAAAGTCGGCATCTA	-0.403	0.375	0.171	1.23	0.623	-0.0703	-0.232	-0.187
TCTAGCAGGCCAGAGGGTCAGTCAAGAGGTACGG	2.16	1.59	1.82	-0.232	1.43	0.734	-0.934	-0.429
GGAACGAGGGCATTCCAGTTGATAGCATGGCGAT	0.706	1.1	1.38	3.25	0.797	3.1	-0.0583	2.61
CCGACTGGGGCATATGGTTACCATAAGCCAGCCC	-0.243	-0.00585	0.046	-0.59	0.109	-1.07	-0.688	-0.752
CCGACTGGGGAAGAAAGGTTACCATACCATCCGG	1.97	0.982	0.848	-0.897	1.49	1.09	-0.21	-0.0513
TTTTGTAGATCAACAGGAGGTTAAGAAAGATCGA	0.787	1.04	0.47	-0.291	1.23	1.23	0.167	0.336
CCTACTGGGCCAAGGTCATTCATCAGTCAAAGCA	3.52	3.84	3.48	1.7	3.42	3.44	2.53	3.56
CCTACTGGGCCATCAGGTCAATGATATCAACGTT	2.67	2.1	2.2	-0.0866	1.31	3.17	2.24	0.718
TGAAGGAGGTTAAAGATCAGGGAACGTGGCGTCG	1.01	1.89	0.932	-0.223	3.25	1.26	0.214	0.438
GGAACGAGGGCAAAGTTGATAGCCTCTGTCGACG	1.42	2.14	1.91	2.49	1.84	1.35	-0.295	1.54

Sequence	PBM binding z-score [1]	PBM binding z-score [2]	PBM binding z-score [3]	PBM binding z-score [4]	PBM binding z-score [5]	PBM binding z-score [6]	PBM binding z-score [7]	PBM binding z-score [8]
TCGAGTAGGTTACCAATGGGGCATTCAACTTTCT	1.11	1.49	0.547	0.496	1.01	0.551	-0.246	-0.194
GATACAGGGTCAGCTAGAGGCCAAAGTATGGAAA	3.52	7.25	5.27	1.21	4.76	3.25	0.447	1.3
AGAATGAGGTTATTAACATCAGGGAATTGCGGTC	0.673	1.11	0.779	1.83	1.67	2.13	0.447	1.12
CGTTACGGGTCACTGACAGGTTATAGCATTTGGA	3.43	5.78	4.8	1.74	5.12	3	0.0977	0.672
GGTTGTAGATCAAGGTTAAGAAAGACTAAGCTAA	0.97	0.695	0.809	0.0764	0.901	1.53	0.54	0.584
GGTACAGGGTCAGCTAGAGGCCAGAGTATGGAAA	3.27	6.72	4.84	1.01	4.27	3.07	0.717	1.14
TATACAGGGTCAAAAGCCAGAGTACGAATGTCGA	2.74	4.82	4.2	2.54	5.88	3.04	0.446	2.71
TCACCAAGGTGAAGGTCGTTGATCCCTCTGTAGA	1.71	1.55	1.08	0.927	2.01	2.27	0.819	0.342
CCAGACAGGTGAGAAGATAACTCAGCCTCGATTA	-0.0712	0.21	0.586	0.0832	0.262	-0.0838	-0.477	-0.188
GAGACTGGGGCATCAGCAGGTTACCATAACTTAA	1.46	0.941	0.703	0.142	0.509	1.3	0.361	-0.0346
CCTACTGGGCCAAGGTCATGGATCAGTCAAAGCA	3.54	4.16	3.48	-0.0426	3.95	3.71	2.5	1.68
TCGAGTAGGTTAGTAGGGGCATTCAGCCAACATA	0.576	0.0411	-0.0163	0.422	0.366	0.542	0.108	0.677
TGAATGTGGTTATAAGATCAGGGAACGTTGCAAA	0.38	0.101	0.404	-0.35	0.0364	0.133	0.0859	0.37
GCTGCTAGGTCAACTGATGGTCAGCTTAAGCTCG	3.69	5.24	5.28	1.76	3	3.07	0.988	-0.0541
TTACCAAGGTGAAGGTCATTGATCCCTCTGTAGA	3.83	3.84	3.53	1.15	4.16	3.41	1.74	2.17
TCTCGCAGGCCAGAGGGTCACTCAAGAGGTACGG	2.75	2.79	2.32	0.313	2.76	1.73	0.0741	0.536
GCTATTAGTTCAAAGGGCAACCGAATGATTCTCG	2.95	3.39	2.76	3.02	4.05	1.74	-0.325	1.87
TCTTGTAGACCAAAGGTTAAGAAAGCCGAAGCCT	1.34	1.88	0.82	0.533	2.54	1.3	-0.878	-0.489
ACAGACATGTGATGAAGGTAACTCAGGCTATCAT	-0.417	0.0722	0.176	0.00385	0.168	0.492	-0.106	-0.35

Sequence	PBM binding z-score [1]	PBM binding z-score [2]	PBM binding z-score [3]	PBM binding z-score [4]	PBM binding z-score [5]	PBM binding z-score [6]	PBM binding z-score [7]	PBM binding z-score [8]
ATATATAGGTTAAGGGTCATTCAGGTTGGTTCGC	4.27	4.98	4.04	2.17	6.8	3.86	2.03	4.9
CGTCCAAGGTCTTAGGAGGTCAGTGAAGACAGAT	3.12	2.51	2.68	0.709	2.01	4.13	1.15	1.33
CAAACTAGGTCACGAAAGGTCAAAGTCGAATGAC	5.65	7.91	8.57	2.39	7.98	5.23	2.6	3.77
CCTGCTAGCTCATGGTCAGCTAATCTACAGTATG	-0.424	-0.342	-0.0465	-0.0856	-0.437	-0.44	-0.771	-0.81
TCAGACAGGTGAAGGTAACTGAGGTACGCAGTCG	0.685	0.664	0.586	1.05	1.18	1.31	0.494	-0.194
CGTCAAAGTTCAACTAAGGCAACGTAAAGCACGC	4.17	5.79	6.64	4.64	5.05	4.74	0.241	3.68
ACAGACAGGTGAGTGAAAGTAACTCAGCTGGACG	-0.349	0.188	0.291	-0.517	0.309	-0.377	-0.737	-0.536
TTACCAAGGTGAGCTGATGTCGTTGATCCAACTC	0.273	0.225	0.147	-0.369	0.239	1.48	0.0669	-0.492
ACTCTTAGTTGAGACGAGGGCAACCGATAGGTTG	1.14	0.56	0.695	0.403	0.46	2.59	0.356	0.844
TCATATACGTAATACAGGTGAAAGTCGGCATCTA	0.8	0.758	0.567	1.76	1.3	0.75	0.27	0.145
CGTCAAAGTTCAACGTAACGTAACAGAAAGCAGC	3.83	5.52	5.97	4.56	4.19	1.78	-0.366	3.03
CGTCCAAGGTCAAGTTCAGTGAAAGAGACTCGAA	4.68	6.6	7.17	4.31	6.26	3.99	2.87	4.75
CTACCAAGGTGAACAAGGTCGTTTATTACTATTC	2.34	1.72	1.55	2.29	1.77	3.26	2.33	3
TCATATAGGTAAAACGTGAAAGTCGGTGTGGTAA	-0.166	0.237	-0.0627	1.62	0.564	0.025	-0.0697	0.126
TCTTGTAGATCAAAGGTTAGGAAAGCCGAAGCCT	0.876	0.902	0.458	0.579	2.08	0.654	-0.709	-0.493
CCTCGGAGGACAGAGGGTCAGAGCTGTCCGCTTT	2.47	2.45	2.4	-0.382	1.6	1.69	-0.314	-0.0777
GCTCGGAGGACAAGGTCAGAACTTTGTCCGTAGA	2.83	3.15	3.26	0.38	2.6	2.67	0.989	0.595
GCTAGCAGGCCATTAGGGTCACTCAATGACGGGC	2.83	2.53	2.08	0.0923	2.42	3.37	2.03	1.91
